Consider 1 compound from the supplement of paper PMC10933113.

This assay has as its system THP-1. Nature of the assay: CD54 surface expression induction over DMSO control (% over DMSO); higher = stronger dendritic cell activation. Conditions: exposure time: 24 h. The method, then: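 hCLAT-like CD54 and CD86 surface expression on THP1 cells after 24 h exposure at a single concentration (highest non-cytotoxic concentration, or 100-200 µM if not cytotoxic). Flow cytometry (iQue) was run on 5,000 live cells.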

± gives the uncertainty stated by the source.

Consider `CCc1oc2ccccc2c1C(=O)c1cc(I)c(O)c(I)c1` [Benziodarone] (100 µM), for which the “CD54 surface expression induction” value was -0.07 ± 0.74.
